Results published in PubChem BioAssay AID753 (Emory University Molecular Libraries Screening Center, 2007).
This is one part of the list. Results filed as inconclusive are left out. Active and inactive are the calls of the source.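 The calls were made as follows: active = percent of control activity at or below 60%; inconclusive = HPLC trace unusable from injection failure or solvent front hiding peaks; inactive = the rest, plus ubiquitin peak ratio over a set limit.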

target: Ubiquitin carboxyl-terminal hydrolase BAP1 (Homo sapiens) (UniProt Q92560); experiment: BAP1 ubiquitin ester hydrolysis inhibition – biochemical, Ub-ethyl ester substrate, HPLC readout, orthogonal assay, confirmation (AID 753); conditions: purified BAP1, Ub-ethyl ester hydrolysis; at 20 µM, stronger effect = lower value
Sequence (Q92560 whole entry, looked up): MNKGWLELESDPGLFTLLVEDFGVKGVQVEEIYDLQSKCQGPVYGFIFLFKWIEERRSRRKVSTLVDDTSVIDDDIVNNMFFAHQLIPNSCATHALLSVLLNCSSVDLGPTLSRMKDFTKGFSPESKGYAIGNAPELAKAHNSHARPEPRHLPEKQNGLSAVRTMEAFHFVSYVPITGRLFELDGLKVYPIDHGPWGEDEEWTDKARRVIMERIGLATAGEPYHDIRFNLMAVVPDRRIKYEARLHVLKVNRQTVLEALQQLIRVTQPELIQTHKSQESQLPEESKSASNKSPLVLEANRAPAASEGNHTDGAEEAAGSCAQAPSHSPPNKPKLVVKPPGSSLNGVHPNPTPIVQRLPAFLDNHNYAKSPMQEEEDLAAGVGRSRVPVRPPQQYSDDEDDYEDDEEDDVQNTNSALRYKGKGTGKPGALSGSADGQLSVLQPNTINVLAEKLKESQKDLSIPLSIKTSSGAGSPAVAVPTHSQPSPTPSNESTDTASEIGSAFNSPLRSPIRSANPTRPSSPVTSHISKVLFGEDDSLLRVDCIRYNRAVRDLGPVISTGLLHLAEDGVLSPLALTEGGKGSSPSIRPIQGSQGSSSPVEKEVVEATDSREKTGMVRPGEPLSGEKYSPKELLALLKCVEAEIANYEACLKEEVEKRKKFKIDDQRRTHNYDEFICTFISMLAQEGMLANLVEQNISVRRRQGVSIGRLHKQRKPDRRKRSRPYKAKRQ

% of control activity, inactive:
C=CCn1c2ccccc2c2nnc(SC(CC)C(=O)Nc3nc(C)c(C(=O)OCC)s3)nc21 (configuration not stated) 73.6%
Fc1ccc2nc(Nc3nc4c(s3)CCCC4)sc2c1 142%
O=c1c2ccccc2nc(CSc2nnnn2-c2ccccc2)n1-c1ccccc1 83.3%
Fc1ccc(-c2ccc(-c3nn4c(-c5ccco5)nnc4s3)o2)cc1 106%
N#Cc1c(/N=C/N2CCCC2)oc(-c2ccccc2)c1-c1ccccc1 111%
CCC(c1nnnn1C1CCCC1)N(Cc1cccs1)Cc1cc2cccc(C)c2[nH]c1=O (configuration not stated) 99.7%

outcome, inactive:
CCOc1ccc(CN(Cc2ccco2)C(c2cccs2)c2nnnn2C(C)(C)C)cc1 (configuration not stated)
